According to PubChem BioAssay AID1159580 (chemical genetic matrix, 2015):
The campaign covered roughly 5,500 compounds. About 2,000 (36%) were called active. About 18% were inconclusive and are not listed. Some of the results follow. Unmarked numbers belong to inactive results. Rule as the data show it: active = normalized growth mostly below about 0.91 (no sharp cut-off); inconclusive = no clear call, values can overlap the other calls; inactive = mostly above about 0.92.

Assay: chemical genetic growth profiling, strain panel (AID 1159580);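 also: tested at 20 µM; growth read once vehicle control cultures reached saturation at 30 °C; 1 = growth at the plate median or of vehicle wells; lower values mean less growth of the strain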
Conditions: S. cerevisiae deletion strains, growth OD

SMILES: CC1=CC(=O)C2C(C)(C)CCC[C@]2(C)[C@@]1(O)CCc1ccoc1 (stereo partly specified)
- normalized growth (locus YJL187C, strain SWE1, stronger effect = lower value): 0.992
- normalized growth (locus YJR043C, strain POL32, stronger effect = lower value): 1.08
- normalized growth (locus YJR066W, strain TOR1, stronger effect = lower value): 0.973
- normalized growth (locus YJR075W, strain HOC1, stronger effect = lower value): 0.994
- normalized growth (locus YKL009W, strain mrt4, stronger effect = lower value): 0.981
- normalized growth (locus YKL068W, stronger effect = lower value): 0.968
- normalized growth (locus YKL085W, strain MDH1 (second series), stronger effect = lower value): 0.974
- normalized growth (locus YKL085W, strain MDH1, stronger effect = lower value): 0.974
- normalized growth (locus YKL160W, strain elf1, stronger effect = lower value): 0.975
- normalized growth (locus YKL190W, strain CNB1, stronger effect = lower value): 0.986
- normalized growth (locus YKR001C, strain vps1, stronger effect = lower value): 1.04
- normalized growth (locus YKR026C, strain gcn3, stronger effect = lower value): 1
- normalized growth (locus YKR091W, strain srl3, stronger effect = lower value): 0.991
- normalized growth (locus YLL001W, strain dnm1, stronger effect = lower value): 0.964
- normalized growth (locus YLL026W, stronger effect = lower value): 0.994
- normalized growth (locus YLL041C, strain sdh2, stronger effect = lower value): 0.999
- normalized growth (locus YLR027C, strain aat2, stronger effect = lower value): 0.984
- normalized growth (locus YLR039C, strain RIC1, stronger effect = lower value): 1
- normalized growth (locus YLR058C, strain SHM2, stronger effect = lower value): 1.02
- normalized growth (locus YLR102C, strain apc9, stronger effect = lower value): 0.979
- normalized growth (locus YLR113W, strain HOG1, stronger effect = lower value): 1.02
- normalized growth (locus YLR221C, strain rsa3, stronger effect = lower value): 1.02
- normalized growth (locus YLR258W, strain gsy2, stronger effect = lower value): 0.996
- normalized growth (locus YLR262C, strain YPT6 (second series), stronger effect = lower value): 0.835 (active)
- normalized growth (locus YLR268W, strain sec22, stronger effect = lower value): 1
- normalized growth (locus YLR320W, strain mms22, stronger effect = lower value): 1
- normalized growth (locus YLR342W, strain FKS1, stronger effect = lower value): 0.99
- normalized growth (locus YLR357W, strain rsc2, stronger effect = lower value): 1.04
- normalized growth (locus YLR370C, strain arc18, stronger effect = lower value): 0.996
- normalized growth (locus YLR371W, strain rom2, stronger effect = lower value): 0.983
- normalized growth (locus YLR384C, strain iki3, stronger effect = lower value): 0.982
- normalized growth (locus YLR418C, strain cdc73, stronger effect = lower value): 0.995
- normalized growth (locus YML016C, strain PPZ1, stronger effect = lower value): 0.998
- normalized growth (locus YML032C, strain rad52, stronger effect = lower value): 0.983
- normalized growth (locus YML120C, strain ndi1, stronger effect = lower value): 0.954
- normalized growth (locus YML124C, strain tub3, stronger effect = lower value): 0.993
- normalized growth (locus YMR058W, strain fet3, stronger effect = lower value): 1
- normalized growth (locus YMR078C, strain ctf18, stronger effect = lower value): 0.974
- normalized growth (locus YMR125W, strain sto1, stronger effect = lower value): 0.959
- normalized growth (locus YMR129W, stronger effect = lower value): 0.981
- normalized growth (locus YMR205C, strain PFK2, stronger effect = lower value): 0.922
- normalized growth (locus YMR223W, strain ubp8, stronger effect = lower value): 0.972
- normalized growth (locus YMR231W, strain pep5, stronger effect = lower value): 0.998
- normalized growth (locus YMR307W, strain GAS1, stronger effect = lower value): 1.13
- normalized growth (locus YNL067W, strain RPL9B, stronger effect = lower value): 1
- normalized growth (locus YNL071W, strain lat1, stronger effect = lower value): 0.902 (active)
- normalized growth (locus YNL183C, strain NPR1, stronger effect = lower value): 0.975
- normalized growth (locus YNL209W, strain ssb2, stronger effect = lower value): 0.987
- normalized growth (locus YNL233W, strain BNI4, stronger effect = lower value): 1.03
- normalized growth (locus YNL248C, strain rpa49, stronger effect = lower value): 0.998
- normalized growth (locus YNL250W, strain rad50, stronger effect = lower value): 0.927
- normalized growth (locus YNL271C, strain bni1, stronger effect = lower value): 0.955
- normalized growth (locus YNL298W, strain CLA4, stronger effect = lower value): 0.996
- normalized growth (locus YNL307C, strain MCK1, stronger effect = lower value): 0.986
- normalized growth (locus YNL322C, strain KRE1 (second series), stronger effect = lower value): 0.998
- normalized growth (locus YNR049C, strain mso1, stronger effect = lower value): 1
- normalized growth (locus YNR052C, strain pop2, stronger effect = lower value): 0.979
- normalized growth (locus YOL006C, strain TOP1, stronger effect = lower value): 1.15
- normalized growth (locus YOL012C, strain htz1): 1.06
- normalized growth (locus YOL147C, strain pex11, stronger effect = lower value): 0.976
- normalized growth (locus YOR001W, strain rrp6, stronger effect = lower value): 1.06
- normalized growth (locus YOR061W, strain CKA2, stronger effect = lower value): 0.993
- normalized growth (locus YOR069W, strain VPS5, stronger effect = lower value): 0.99
- normalized growth (locus YOR070C, strain gyp1, stronger effect = lower value): 0.99
- normalized growth (locus YOR080W, strain dia2, stronger effect = lower value): 1
- normalized growth (locus YOR083W, strain WHI5, stronger effect = lower value): 1.01
- normalized growth (locus YOR106W, strain vam3, stronger effect = lower value): 1
- normalized growth (locus YOR136W, strain idh2, stronger effect = lower value): 0.986
- normalized growth (locus YOR144C, strain elg1, stronger effect = lower value): 0.986
- normalized growth (locus YOR184W, strain ser1, stronger effect = lower value): 1.01
- normalized growth (locus YOR231W, strain MKK1, stronger effect = lower value): 1.03
- normalized growth (locus YOR265W, strain rbl2, stronger effect = lower value): 1.02
- normalized growth (locus YOR270C, strain vph1, stronger effect = lower value): 0.862
- normalized growth (locus YOR290C, strain snf2, stronger effect = lower value): 0.959
- normalized growth (locus YOR316C, strain cot1, stronger effect = lower value): 0.993
- normalized growth (locus YPL051W, strain arl3, stronger effect = lower value): 0.959
- normalized growth (locus YPL078C, strain atp4, stronger effect = lower value): 0.966
- normalized growth (locus YPL106C, strain sse1, stronger effect = lower value): 1.02
- normalized growth (locus YPL240C, strain hsp82, stronger effect = lower value): 1
- normalized growth (locus YPL241C, strain CIN2, stronger effect = lower value): 0.985
- normalized growth (locus YPL256C, strain CLN2, stronger effect = lower value): 1.01
- normalized growth (locus YPR119W, strain clb2, stronger effect = lower value): 0.969
- normalized growth (locus YPR141C, strain kar3, stronger effect = lower value): 0.962
- normalized growth (locus YPR163C, strain tif3, stronger effect = lower value): 0.977
- normalized growth (locus YPR167C, strain met16, stronger effect = lower value): 0.972
- normalized growth (strain wtn01, stronger effect = lower value): 1.01
